We go through 32 molecules from PubChem BioAssay (Tox21).

Experiment [1] has as its target Thyrotropin-releasing hormone receptor (Homo sapiens) (UniProt P34981). The experiment in a line: qHTS assay to identify small molecule agonists of the thyrotropin-releasing hormone receptor (TRHR) signaling pathway (AID 1346891; calls by dose curve; also: series mostly up to about 58 µM). The procedure, abridged:
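Agonist-mode intracellular calcium readout: kinetic fluorescence over 3 min at 1 s intervals after compound addition to TRHR-HEK293 cells (18 h seeded, 2 h dye-loaded at 37 C). Fifteen concentrations, triplicates.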

Experiment [2] is described as follows: Human pregnane X receptor (PXR) small molecule agonists, qHTS cell viability counter screen (AID 1346977). Also: nearly all actives have a fitted effect of over 50% in size. Also: potency is read from the fitted curve at half-maximal effect. The procedure, abridged:
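Same-well viability read: CellTiter-Fluor added after 23 hr compound exposure, fluorescence measured 1 hr later. Cells were PXR-Luc HepG2 seeded at 2,000/well in 5% charcoal-stripped FBS medium, rested 5 hr before dosing at 37 C.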

The nature of experiment [3]: Caspase-3/7 induction in HepG2 cells by small molecules, qHTS assay (AID 1346978). Also: nearly all actives have a fitted effect of over 15% in size. The procedure, abridged:
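Caspase-3/7 induction was measured by Caspase-Glo 3/7 luminescence (30 min, room temperature) after a 17 hr compound exposure of wild-type HepG2 cells seeded at 2,000 per well and pre-incubated 5 hr.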
(Quantitative high-throughput screening tests each substance at several concentrations.)

Experiment [4] is described as follows: Caspase-3/7 induction in CHO-K1 cells by small molecules, qHTS cell viability counter screen (AID 1346979). Also: nearly all actives have a fitted effect of over 35% in size. The procedure, abridged:
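Cytotoxicity counter screen: CellTiter-Fluor added to compound-treated wild-type CHO-K1 cells at 16 h (37C, 5% CO2), fluorescence measured 1 h later; same wells as caspase-3/7 measurement.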

The nature of experiment [5]: Caspase-3/7 induction in HepG2 cells by small molecules, qHTS cell viability counter screen (AID 1346981). Also: series mostly up to about 92 µM; nearly all actives have a fitted effect of over 30% in size. The method in brief:
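Counter screen for cytotoxicity: HepG2 exposed 16 hr to compounds, then CellTiter-Fluor viability signal (fluorescence, 1 hr reagent incubation).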

Experiment [6] addresses Nuclear receptor subfamily 1 group I member 2 (Homo sapiens) (UniProt O75469). Kind of experiment: Human pregnane X receptor (PXR) small molecule agonists, qHTS assay (AID 1346982). Also: nearly all actives have a fitted effect of over 35% in size. Also: potency is read from the fitted curve at half-maximal effect. The method in brief: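 Luminescence (ONE-Glo, 30 min RT) after 24 hr compound exposure of PXR-Luc HepG2 cells; cells rested 5 hr post-plating in 5% charcoal-stripped FBS medium.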
Experiment [7] deals with Nuclear receptor subfamily 1 group I member 2 (Rattus norvegicus) (UniProt Q9R1A7). The experiment in a line: Rat pregnane X receptor (rPXR) activation by small molecules, qHTS assay (AID 1346983). Also: nearly all actives have a fitted effect of over 20% in size. Particulars: rPXR luciferase reporter cells, One-Glo luminescence, 24 h; max activation: stronger effect = higher value. The method in brief:
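Luminescent readout (One-Glo luciferase, 30 min room temperature) followed 24 hr compound treatment at 37 C of rPXR cells plated 2,000 per well and preincubated 5hr; qHTS format with compounds delivered in DMSO.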

The target of experiment [8] is Nuclear receptor subfamily 1 group I member 2 (Homo sapiens) (UniProt O75469). Kind of experiment: CYP3A4 induction through human pregnane X receptor (PXR) by small molecules, qHTS assay (AID 1346984). Also: nearly all actives have a fitted effect of over 40% in size. Also: potency is read from the fitted curve at half-maximal effect. The procedure, abridged: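 DPX-2 reporter cells; 24h cpd, 37C; Luciferin-IPA 3uM final x3h; One-Glo 30 min RT; lumi read.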
Experiment [9] has the same target. The experiment in a line: Human pregnane X receptor (PXR) activation by small molecules, qHTS assay (AID 1346985). Also: nearly all actives have a fitted effect of over 40% in size. Also: potency is read from the fitted curve at half-maximal effect. The method in brief: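 DPX-2 cells (HepG2 co-transfected with a PXR response element and a CYP3A4-promoter luciferase construct) were seeded at 2,000 per well, rested 5 hr at 37C, then exposed to DMSO-dissolved compounds for 24 hr. Activation was read as luciferase luminescence.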

Experiment [10] can be described thus: Caspase-3/7 induction in CHO-K1 cells by small molecules, qHTS assay (AID 1346980). Also: nearly all actives have a fitted effect of over 15% in size. The method in brief: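 Luminescent Caspase-Glo 3/7 read (30min, room temperature) quantified apoptosis induction. Cells were wild-type CHO-K1, treated with compound for 17hr at 37 C and 5% CO2.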

The structures appear in SMILES notation. “And” between values parts separate entries of the source, which are not always exact repeats. Identical values can stand only once. Unmarked numbers belong to inactive results. Records with an inconclusive call do not appear. The source made the active and inactive calls. Unless noted, calls follow the shape of the dose curve; as a rule, active = well fitted curve in the direction sought with a large enough effect in the repeat runs; inconclusive = weak or mixed curves; inactive = no such curve, though single readings can be large; an effect the other way counts as inactive or inconclusive.
% is scaled to controls: 0 for no effect and ±100 for the full control effect.

Chain of Nuclear receptor subfamily 1 group I member 2 (Rattus norvegicus) (Q9R1A7 whole entry, looked up): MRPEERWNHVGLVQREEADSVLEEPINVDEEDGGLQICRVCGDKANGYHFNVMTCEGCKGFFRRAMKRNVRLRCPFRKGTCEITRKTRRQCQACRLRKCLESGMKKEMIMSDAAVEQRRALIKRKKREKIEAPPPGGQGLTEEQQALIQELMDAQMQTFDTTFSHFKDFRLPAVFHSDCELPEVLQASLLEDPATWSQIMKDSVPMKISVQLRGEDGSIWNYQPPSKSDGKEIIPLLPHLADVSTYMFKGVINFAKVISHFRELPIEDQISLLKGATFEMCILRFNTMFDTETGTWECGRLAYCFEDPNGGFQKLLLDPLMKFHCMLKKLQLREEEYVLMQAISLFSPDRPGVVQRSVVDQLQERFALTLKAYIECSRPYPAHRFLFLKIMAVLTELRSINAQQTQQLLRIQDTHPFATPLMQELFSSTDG
Chain of Nuclear receptor subfamily 1 group I member 2 (Homo sapiens) (O75469 whole entry, looked up): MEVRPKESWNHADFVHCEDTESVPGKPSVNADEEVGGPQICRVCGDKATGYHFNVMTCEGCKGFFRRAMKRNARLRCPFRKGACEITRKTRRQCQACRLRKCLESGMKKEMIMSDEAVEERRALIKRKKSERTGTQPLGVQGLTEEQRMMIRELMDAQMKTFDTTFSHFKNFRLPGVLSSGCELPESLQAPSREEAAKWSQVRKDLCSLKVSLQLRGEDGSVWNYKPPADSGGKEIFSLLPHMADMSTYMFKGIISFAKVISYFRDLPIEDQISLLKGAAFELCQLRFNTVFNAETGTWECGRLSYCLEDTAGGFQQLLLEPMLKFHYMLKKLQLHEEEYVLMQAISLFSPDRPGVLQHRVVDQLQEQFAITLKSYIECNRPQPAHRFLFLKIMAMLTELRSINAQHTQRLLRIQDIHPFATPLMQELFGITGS
Chain of Thyrotropin-releasing hormone receptor (Homo sapiens) (P34981 whole entry, looked up): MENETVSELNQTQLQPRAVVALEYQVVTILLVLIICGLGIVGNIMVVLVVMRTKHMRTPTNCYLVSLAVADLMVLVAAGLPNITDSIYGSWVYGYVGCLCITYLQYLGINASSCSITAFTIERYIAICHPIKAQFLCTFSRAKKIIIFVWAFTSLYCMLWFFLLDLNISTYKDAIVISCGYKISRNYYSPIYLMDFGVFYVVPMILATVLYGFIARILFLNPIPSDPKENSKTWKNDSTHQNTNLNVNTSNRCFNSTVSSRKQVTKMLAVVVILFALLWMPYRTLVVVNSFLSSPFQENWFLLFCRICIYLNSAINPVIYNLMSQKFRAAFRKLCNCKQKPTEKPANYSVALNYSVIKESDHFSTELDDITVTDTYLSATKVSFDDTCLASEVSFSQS

Consider `Cc1c(C(=O)NCCO)[n+](=O)c2ccccc2n1[O-]`, for which the Potency result in experiment [1], in experiment [2], in experiment [3], in experiment [4], in [5] and in experiment [6] was “inactive” each time. The Potency result in experiment [8] and in experiment [9] was “inactive” each time. For the same molecule, the max activation in experiment [7] is -3.05%.
Consider `C[C@]12CCC(=O)C=C1CC[C@@H]1[C@@H]2CC[C@@]2(C)[C@H]1CC[C@]2(O)C(=O)CO`, for which the Potency entry in [1], in experiment [2], in experiment [3], in [4], in experiment [6] and in experiment [8] was “inactive” throughout. Besides, the Potency result in experiment [9] was “inactive”. Also, the max activation in [7] is 14.2%.
In the case of `CC(=O)O[C@H]1CC[C@@]2(C)C(=CC[C@@H]3[C@@H]2CC[C@]2(C)C(C(C)=O)=CC[C@@H]32)C1`, the Potency result in experiment [1], in experiment [3], in experiment [4], in [5] and in [6] was “inactive” in each case. The outcome in experiment [10] was inactive.
As for `OCC(CBr)(CBr)CBr`, the Potency entry in experiment [1], in [2], in experiment [4] and in experiment [5] was “inactive” in each case. In experiment [10], the outcome was inactive.
Consider `Cc1c(N)cccc1N`, for which the Potency result in experiment [1], in experiment [2], in experiment [4] and in experiment [5] was “inactive” throughout.
With `CCCCOc1cc(C(=O)NCCN(CC)CC)c2ccccc2n1`, the Potency entry in [1] and in [3] was “inactive” throughout. In [2], the Potency is 21.1 µM (active). The call in [10] was inactive. Besides, the max activation in [7] was -1.11%.
Consider `CC1=CC(=O)CC(C)(C)C1=O`, for which the Potency entry in experiment [1], in experiment [2], in experiment [3] and in [5] was “inactive” in each case. In experiment [6], the Potency is 62.4 µM (active).
With `COc1ccc(S(=O)(=O)Nc2nnc(CC(C)C)s2)cc1`, the Potency entry in experiment [1], in experiment [3], in experiment [4], in [5], in experiment [6] and in experiment [8] was “inactive” throughout. Also, the Potency result in experiment [9] was “inactive”. Further, the outcome in [10] was inactive. In experiment [7], the max activation is -1.31% and -1.74%.
For `Cc1ccccc1C(=O)Nc1ccc(C(=O)N2CCCC(O)c3cc(Cl)ccc32)c(C)c1` (stereo not drawn), the Potency entry in experiment [1], in experiment [2], in experiment [3], in experiment [5] and in [6] was “inactive” throughout. Besides, the molecule was classed as inactive in experiment [10].
On to `C/C(=N\O)[C@@H](C)NCC(C)(C)CN[C@H](C)/C(C)=N/O`, for which the Potency entry in experiment [1], in experiment [3], in [4], in [5] and in experiment [6] was “inactive” throughout. Besides, the molecule was classed as inactive in [10].
In the case of `Cc1nc(-c2ccccn2)ncc1C(=O)Nn1cc(C)c2cc(F)ccc21`, the Potency result in [1], in experiment [2], in experiment [3] and in experiment [5] was “inactive” in each case. The Potency in experiment [6] is 4.86 µM (active).
Take `OC[C@H]1O[C@@H](O[C@H]2[C@H](O)[C@@H](O)[C@H](O)O[C@@H]2CO)[C@H](O)[C@@H](O)[C@H]1O`: the Potency entry in experiment [1], in experiment [3], in experiment [4], in [5] and in experiment [6] was “inactive” each time. Also, the molecule was classed as inactive in [10].
In the case of `CC(=O)N[C@@H](CC(C)C)C(=O)O`, the Potency result in experiment [1], in experiment [3], in experiment [4] and in experiment [5] was “inactive” each time. Further, the molecule was called inactive in [10].
For `CCCC1CCC(=O)O1` (stereo not drawn), the Potency entry in experiment [1], in [2], in experiment [3], in experiment [4], in experiment [5] and in experiment [6] was “inactive” in each case.
As for `Clc1cccc(-c2cc(Cl)cc(Cl)c2)c1`, the Potency result in experiment [1], in experiment [3], in experiment [4] and in experiment [5] was “inactive” throughout. In experiment [10], the outcome was inactive. For the same molecule, the Potency in [6] was 59 µM (active).
With `CC1(C)C(=O)N(Cl)C(=O)N1Br`, the Potency entry in experiment [1], in experiment [3], in experiment [4], in experiment [5] and in experiment [6] was “inactive” throughout. Also, in experiment [10], the molecule was called inactive.
In the case of `CCOC(=O)CS`, the Potency entry in experiment [1], in experiment [3], in experiment [4], in [5] and in [6] was “inactive” throughout. Further, in experiment [10], the molecule was classed as inactive.
`CC(C)C1=CC2=CC[C@@H]3[C@](C)(CCC[C@@]3(C)C(=O)O)[C@H]2CC1`: the Potency entry in experiment [1], in [2], in experiment [3], in experiment [5], in [8] and in experiment [9] was “inactive” in each case. For the same molecule, the molecule was called inactive in experiment [10]. Further, in experiment [6], the Potency was 27.3 µM (active). The max activation in experiment [7] is -2.9%.
Turning to `CCCCC(CC)COC(=O)COc1cc(Cl)c(Cl)cc1Cl` (stereo not drawn), the Potency entry in [1], in experiment [3], in experiment [4], in experiment [5] and in experiment [6] was “inactive” in each case. The molecule was classed as inactive in experiment [10].
In the case of `CN1CCN(C2=Nc3cc(F)ccc3Cc3ccccc32)CC1`, the Potency entry in experiment [1], in experiment [3], in experiment [4], in experiment [5] and in [6] was “inactive” in each case. Besides, in [10], the result was inactive. For the same molecule, the max activation in experiment [7] is 2.35%. The results for the Potency in experiment [8] and in experiment [9] were 25.1 µM (active) and 22.4 µM (active), respectively.
For `Cc1cc(S(=O)(=O)O)c(N)cc1Cl`, the Potency entry in experiment [1], in experiment [3], in experiment [4], in experiment [5] and in experiment [6] was “inactive” throughout. The molecule was called inactive in [10].
On to `CC1(C)S[C@@H]2[C@H](NC(=O)C(C(=O)O)c3ccccc3)C(=O)N2[C@H]1C(=O)O` (stereo partly drawn), for which the Potency result in [1], in [2], in experiment [3], in [4], in experiment [5] and in experiment [6] was “inactive” in each case. In addition, the Potency result in [8] and in experiment [9] was “inactive” throughout. Moreover, the max activation in experiment [7] is 0.938%.
For the molecule `OCCN(CCO)c1ccccc1`, the Potency entry in [1], in experiment [2], in [3], in [5] and in [6] was “inactive” each time. For the same molecule, the molecule was classed as inactive in experiment [10].
With `Cc1nc(N)nc(N)c1-c1ccc(Cl)c(Cl)c1`, the Potency result in [1], in experiment [3], in experiment [4], in [5] and in experiment [6] was “inactive” in each case. Besides, the molecule was classed as inactive in experiment [10].
As for `CC(=O)Oc1cc(C(C)C)c(OCCN(C)C)cc1C`, the Potency entry in [1], in [2], in experiment [3], in experiment [4], in [5] and in experiment [6] was “inactive” in each case. The Potency result in experiment [8] and in [9] was “inactive” in each case. The max activation in experiment [7] was -1.16%.
Consider `CN(C)CCOc1ccccc1Cc1ccccc1`, for which the Potency result in experiment [1], in [3], in [4], in experiment [5] and in [6] was “inactive” each time. Moreover, the call in experiment [10] was inactive.
For `CCCCCCCCCC#N`, the Potency result in [1], in [3], in experiment [4] and in [5] was “inactive” throughout. Further, the molecule was called inactive in [10].
For the molecule `CCNCCO`, the Potency entry in experiment [1], in experiment [3], in experiment [4], in [5] and in experiment [6] was “inactive” throughout. In experiment [10], the call was inactive.
With `CC1=C(O)C(=O)OC1C` (stereo not drawn), the Potency result in experiment [1], in [3], in [4], in [5] and in experiment [6] was “inactive” each time. Besides, in experiment [10], the molecule was called inactive.
With `O=c1oc2c(O)c(O)cc3c(=O)oc4c(O)c(O)cc1c4c23`, the activation in [1] was 0.184% [at 11.8 µM]; in experiment [6], -29.4% [at 19 µM]. Moreover, the activity change, negative = cytotoxicity was 4.42% [at 19 µM] in [2] and 1.61% [at 19 µM] in experiment [5]. For the same molecule, the caspase activation in experiment [3] is 0.0819% [at 19 µM]. In addition, the caspase-3/7 activation in experiment [10] is 0.998% [at 19 µM].
With `NNS(=O)(=O)c1ccc(Oc2ccc(S(=O)(=O)NN)cc2)cc1`, the Potency entry in [1], in experiment [3], in experiment [4] and in experiment [5] was “inactive” in each case. Besides, in [10], the call was inactive.
On to `Oc1ccccc1F`, for which the Potency entry in experiment [1], in [3], in experiment [4], in [5] and in experiment [6] was “inactive” in each case. Further, the call in [10] was inactive.
